ELG1 genotox = genotoxicity induction in ELG1-luciferase HEK293T cells; Potency, µM (top dose mostly 46 µM), usual class: activators; HEK293T ELG1-luciferase reporter, luminescence, 16 h; actives 1.3% (n = 330,000); also: nearly all actives have a fitted effect of over 60% in size
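Genotoxic stress is detected as increased luminescence from luciferase-tagged ELG1 in HEK293T cells, measured with ONE-Glo after a 16 hr treatment at 37 °C.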
FLuc modulator = counter-screen for miR-21 project: firefly luciferase inhibitors or activators | P08659 | purified FLuc, Km substrates, luminescence inhibition | Potency, µM (titrated, usually from 57.5 µM), actives largely listed as inhibitors | actives 6.9% (n = 360,000) | AID 588342; also: nearly all actives have a fitted effect of over 55% in size
Target sequence (P08659 whole entry, looked up): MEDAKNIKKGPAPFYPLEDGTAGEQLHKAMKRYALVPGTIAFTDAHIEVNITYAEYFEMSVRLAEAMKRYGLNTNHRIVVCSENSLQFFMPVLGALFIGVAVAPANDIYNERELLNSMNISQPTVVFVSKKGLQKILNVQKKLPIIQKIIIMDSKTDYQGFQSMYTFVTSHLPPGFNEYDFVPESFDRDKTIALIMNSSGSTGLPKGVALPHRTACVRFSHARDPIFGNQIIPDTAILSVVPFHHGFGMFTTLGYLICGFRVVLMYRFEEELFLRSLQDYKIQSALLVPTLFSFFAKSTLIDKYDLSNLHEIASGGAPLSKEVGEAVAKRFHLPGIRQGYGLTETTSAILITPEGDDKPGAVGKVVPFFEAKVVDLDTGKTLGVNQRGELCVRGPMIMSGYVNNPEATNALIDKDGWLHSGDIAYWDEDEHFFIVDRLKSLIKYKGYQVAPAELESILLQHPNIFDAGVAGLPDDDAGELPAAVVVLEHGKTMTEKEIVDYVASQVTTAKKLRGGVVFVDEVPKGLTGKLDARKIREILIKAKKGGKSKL
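Purified P. pyralis luciferase, 10 nM final, with Km-level 10 uM D-luciferin and 10 uM ATP in 50 mM Tris acetate pH 7.5, 10 mM Mg acetate, 0.01% Tween-20, 0.05% BSA; 6-point qHTS titration about 60 µM downward; luminescence read.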
ELG1 DNA repair = blocks ELG1-dependent DNA repair in HEK293T cells; HEK293T ELG1-luciferase reporter, luminescence, 16 h; DNA damage induced by 5-fluorouridine; Potency, µM (doses to about 46.1 µM), hits mostly inhibitors; actives 2.3% (n = 330,000); AID 504467; also: nearly all actives have a fitted effect of over 55% in size
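Overnight (16 hr) co-exposure of 2,000 cells/well to 5-fluorouridine and compound at 37 °C preceded detection. Luciferase was quantified via ONE-Glo luminescence; loss of signal denotes inhibition.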
Rab9 promoter act = Rab9 promoter activation; AID 485297; actives 2.8% (n = 320,000); Huh7 Rab9 promoter-luciferase reporter, luminescence, 24 h; Potency, µM (series often up to 9.22 µM), most hits filed as activators; also: nearly all actives have a fitted effect of over 60% in size
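Promoter activation is measured as luciferase luminescence in Huh7 cells stably transfected with a Rab9 promoter–luciferase construct, following 24 h compound exposure at 37 °C and 10 min reagent incubation at ambient temperature.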
NPC1 prom act = NPC1 promoter activation. Huh7 NPC1 promoter luciferase reporter, 24 h. Potency, µM (doses to about 9.22 µM), usual class: activators. actives 2.4% (n = 320,000); also: nearly all actives have a fitted effect of over 60% in size
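In 1536-well qHTS, Huh7 cells harboring an NPC1 promoter–luciferase construct received compound for 24 h; activation was quantified by luminescence following luciferase reagent addition.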
SMN2 splice enh = SMN2 splice variant enhancement | Potency, µM (highest dose often 46.1 µM), actives largely listed as activators | actives 2.8% (n = 210,000) | HEK293 SMN2-luciferase splicing reporter, luminescence, 30-36 h; also: nearly all actives have a fitted effect of over 55% in size
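HEK293 cells carry an SMN2 […]–luciferase reporter in which exon 7 inclusion puts luciferase in frame. Cells were plated 10-12 h before compound addition, then incubated 30-36 h at 37C. ONE-Glo luminescence was read; sodium butyrate at 4.5 mM final served as control.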
Numbers stand for hits; 0 = inactive; ? = inconclusive; - = no result shown; [ ] = another dose, or the depositor's remark. Most compounds without a hit are left out; they make up all but 9.4% or so of the library. Calls follow the shape of the dose curve; as a rule, active = well fitted curve in the direction sought with a large enough effect; inconclusive = small, poorly fitted or top-dose-only effect, or another doubt; inactive = no such curve, though single readings can be large; an effect the other way counts as inactive or inconclusive.

SMILES	ELG1 genotox	FLuc modulator	ELG1 DNA repair	Rab9 promoter act	NPC1 prom act	SMN2 splice enh
COc1ccc(/C=C2/SC(=S)N(CCC(=O)N3CCN(C)CC3)C2=O)cc1	0	?	0	0	0	-
CCn1c2ccc(C)cc2c2nc3cc(C(=O)O)ccc3nc21	?	26.9µM	?	?	0	0
Cc1ccc(NC(=O)c2cc(C)no2)cc1	?	?	?	0	0	-
COc1ccc(CNC(=S)Nc2ccccc2F)cc1	0	0	0	0	0	-
CCc1ccc(CNc2ccc3c(c2)ncn3C)cc1	?	9.5µM	?	2.8µM	2.2µM	11µM
Cc1ccc(C)c(Cn2nnc3c(=O)[nH]c(C4CCN(C(=O)c5cccs5)CC4)nc32)c1	0	0	?	0	0	0
Cc1cccc(CNC(=O)c2cc3cc(S(=O)(=O)N4CCCCC4)ccc3n2C)c1	-	0	-	-	-	-
CC(=O)N=c1sc2cc(C)ccc2n1C	13µM	?	?	0	0	0
O=C(CN1CCN(S(=O)(=O)c2ccccc2)CC1)Nc1ccc([N+](=O)[O-])cc1	0	0	20.6µM	0	0	0
O=C(NCCSc1ccccc1)c1cncc(Br)c1	14.6µM	21.3µM	?	?	?	?
CCc1cccc(C)c1NC(=O)c1cc(S(=O)(=O)N2CCN(c3ccccc3)CC2)ccc1F	-	0	-	-	-	-
O=C(O)CNC(=O)c1ccccc1	0	0	0	0	0	-
CC(=O)Nc1sc2c(c1C(N)=O)CCC2	0	0	0	0	0	0
O=C(/C=C/c1cccs1)N1CCCCC1	?	?	?	0	0	17.8µM
O=C(CCCCCn1c(=S)[nH]c2cc3c(cc2c1=O)OCO3)N1CCN(c2ccccc2)CC1	0	0	0	0	0	-
Cc1ccc(S(=O)(=O)Nc2ccc3c(c2)CCCN3C(=O)c2cccs2)cc1	-	0	-	-	-	-
COCC(=O)Nc1ccc(C(C)C)cc1	?	24µM	?	0	0	?
CCC(=O)N1CCc2cc(Br)cc(S(=O)(=O)N3CCN(c4ccc(C)cc4)C(C)C3)c21 (centres undefined)	-	0	-	-	-	0
CCOC(=O)c1cc(-c2ccc(OC)cc2)nc2c1c(C)nn2CCC#N	0	0	3.7µM	0	0	0
COc1ccc2nc(NC(=O)c3cc(=O)c4ccccc4o3)sc2c1	-	1.69µM	-	-	-	0
Cc1ccc2nc(-c3cccc(NC(=O)c4ccco4)c3)[nH]c2c1	0	1.3µM	?	?	?	13µM
CCc1ccc(-c2ccc(C(=O)O)cc2)nc1	0	8.49µM	?	3.55µM	?	?
Cc1ccc2cc(CCNC(=O)c3ccco3)c(=O)[nH]c2c1C	?	4.26µM	?	1.41µM	3.55µM	7.08µM
COc1cccc(C(=O)Nc2cc(C(F)(F)F)ccc2Cl)c1	0	?	0	0	0	0
COC(=O)N/N=C\c1c(C)nn(-c2ccccc2)c1Cl	?	15µM	?	?	?	?
SMILES	ELG1 genotox	FLuc modulator	ELG1 DNA repair	Rab9 promoter act	NPC1 prom act	SMN2 splice enh
COc1ccc(CCNC(=O)C(=O)NCC(c2ccco2)S(=O)(=O)c2ccccc2)cc1OC (centres undefined)	-	0	-	-	-	-
COc1ccc(OC)c(NC(=O)CSc2ncc3c(n2)-c2ccccc2N(C)S3(=O)=O)c1	-	0	-	-	-	-
CN1CCN(C(=O)/C(C#N)=C/c2ccc(F)cc2)CC1	0	0	0	0	0	0
COc1ccccc1C(=O)NNC(=O)c1cccc(F)c1	?	15µM	?	?	?	3.2µM
O=C(/C=C/c1c(Cl)cccc1Cl)Nc1ccncc1	?	3µM	?	?	0	0
Cc1nc(-c2ccc(S(=O)(=O)NCc3cccnc3)s2)cs1	0	0	?	0	0	-
COc1ccc(-c2cn3cccc(C)c3n2)cc1F	4.6µM	6µM	?	2.5µM	?	5.6µM
COc1ccccc1N/C(N)=N/c1nc(CSc2ccc(C)cc2)cc(=O)[nH]1	0	0	10µM	0	0	0
CCc1ccc(-c2csc(NC(=O)C3=NN(c4ccccc4)C(=O)CC3)n2)cc1	0	6µM	?	0	0	0
CCN(CC)C[C@@H](O)c1ccc2ccc3ccccc3c2c1	-	-	-	-	-	0[9.22 µM]
Cc1ccc(-c2nc(-c3cc4cccc(OCc5cccc(C)c5)c4oc3=O)no2)cc1	-	0	-	-	-	0
CCCCCCOc1ccc(C(=O)O)cc1	0	?	?	0	0	-
CCOc1ccccc1NC(=O)CCNS(=O)(=O)c1ccc2c(c1)CCN2C(=O)C1CC1	-	0	-	-	-	-
COc1ccc(NC(=O)CSc2ccc3c(c2)OCCO3)cc1OC	0	0	0	0	0	-
CC(C)N1C/C(=C/c2ccsc2)C(=O)/C(=C/c2ccsc2)C1	0	0	18µM	0	0	0
CCCn1cnc2cc(NC(=O)c3cccs3)ccc21	0	10.7µM	?	2.82µM	?	15.8µM
O=C1NN(c2ccc(Br)cc2)C(=O)/C1=C\c1ccc(O)cc1O	0	?	0	0	0	-
O=C1N/C(=N\N=C\c2cccnc2)SC1Cc1ccc(SC(F)F)cc1 (centres undefined)	0	11µM	0	0	0	0
CN(C)c1ccc(/C=C/C(=O)c2cccnc2)cc1	0	3µM	0	0	0	-
Cc1ccc(C(=O)C[n+]2ccccc2)cc1	0	0	0	0	0	-
O=C(Nc1ccccn1)c1ccc(-c2ccccc2)cc1	?	0.21µM	?	0.089µM	0.1µM	-
O=C(Nc1ccc(-c2nc3ccccc3o2)cc1)C1CCCO1 (centres undefined)	?	1.35µM	?	0.447µM	0.316µM	7.94µM
COc1ccc(-c2cc(-c3cccs3)c(C#N)c(SCC(=O)NCc3ccco3)n2)cc1	?	12µM	?	0	0	0
Cc1ccc(S(=O)(=O)NCc2ccc(C(=O)N3CCN(c4ccccn4)CC3)cc2)cc1	0	0	?	0	0	0
CC(C)N(Cc1ccccc1)S(=O)(=O)c1n[nH]c(C(C)(C)C)n1	-	-	-	-	-	0[9.22 µM]
SMILES	ELG1 genotox	FLuc modulator	ELG1 DNA repair	Rab9 promoter act	NPC1 prom act	SMN2 splice enh
CCOc1ccccc1CNC(=O)Cn1c(-c2ccccc2)cc(C(C)=O)c1C	-	0	-	-	-	0
CCOC(=O)N1CCN(CCC(=O)Nc2cccc(F)c2)CC1	-	0	-	-	-	0
Cc1ccc(O)c(N=Nc2nccs2)c1	23µM	9.5µM	?	0	0	-
COC(=O)N/N=C/c1ccc(Oc2ccccc2)cc1	?	15µM	?	?	?	11µM
CC(C)(C)c1ccc(/C=N/N2C(=O)CSC2=S)cc1	0	17µM	?	0	0	-
CCOc1cc(-c2nc(-c3ccc(-c4ccc(C)cc4)nc3OC)no2)cc(OCC)c1OCC	-	0	-	-	-	0
